Laboratory results from PubChem BioAssay (Tox21).
Several values for one entry are separate records, joined by “and”; a condition that tells them apart may be missing. Identical values can stand only once. Values without a mark were called inactive. Records with an inconclusive call do not appear. Entries that show only a call come without a potency. Activity calls are given as the source filed them. Unless noted, calls follow the shape of the dose curve; as a rule, active = well fitted curve in the direction sought with a large enough effect in the repeat runs; inconclusive = weak or mixed curves; inactive = no such curve, though single readings can be large; an effect the other way counts as inactive or inconclusive.

Columns and labels:
[1] = qHTS RealTime-Glo MT Cell Viability Assay in HepG2 cells - 16 hour (AID 1224885); also: nearly all actives have a fitted effect of over 50% in size
Method in brief: (§1)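 Cell number in HepG2 cultures estimated from NanoLuc luminescence generated by metabolic reduction of a prosubstrate by living cells. The homogeneous, nonlytic format allowed repeated reads at 0, 8, 16, 24, 32 and 40 h of compound exposure.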

[2] = qHTS RealTime-Glo MT Cell Viability Assay in HEK293 cells - 24 hour (AID 1224886); also: top concentration of the series differs between compounds; nearly all actives have a fitted effect of over 50% in size
Method in brief: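 Homogeneous bioluminescent viability format in HEK293 cells (600 cells/well). Following 5 h at 37 C/5% CO2, 23 nL compound was pintooled; the signal was measured repeatedly during 40 h incubation.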

[3] = qHTS RealTime-Glo MT Cell Viability Assay in HEK293 cells - 8 hour (AID 1224887); also: top concentration of the series differs between compounds; nearly all actives have a fitted effect of over 50% in size
Method in brief: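 HEK293 cells mixed with RealTime-Glo reagents (NanoLuc plus cell-permeant prosubstrate) at 600 cells/well, preincubated 5 h at 37 C/5% CO2, then given 23 nL compound in DMSO. Nonlytic luminescence from viable cells was read at 0, 8, 16, 24, 32 and 40 h.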

[4] = A CellTox Green Cytotoxicity Assay to monitor cytotoxicity in HEK293 cells - 16 hour (AID 1224888); also: nearly all actives have a fitted effect of over 35% in size
Method in brief: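 HEK293 cells premixed with CellTox Green dye were seeded at 600 cells/well and left 5 h at 37 C/5% CO2 before pin transfer of 23 nL compound in DMSO. Fluorescence from dye bound to dead-cell DNA was read during 40 h treatment.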

[5] = qHTS RealTime-Glo MT Cell Viability Assay in HepG2 cells - 0 hour (AID 1224889); also: nearly all actives have a fitted effect of over 50% in size
Method in brief: as §1

[6] = A CellTox Green Cytotoxicity Assay to monitor cytotoxicity in HepG2 cells - 8 hour (AID 1224890); also: nearly all actives have a fitted effect of over 45% in size
Method in brief: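 HepG2 cells were seeded together with the CellTox Green dye at 600 cells/well, left 5 h at 37 C/5% CO2, then given compounds in DMSO. Fluorescence from dye bound to dead-cell DNA was read repeatedly over 40 h of treatment at 37 C.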

[7] = qHTS assay to identify small molecule antagonists of the estrogen receptor alpha (ER-alpha) signaling pathway using the BG1 cell line in the presence of 0.1 nM 17-beta-estradiol - cell viability counter screen (AID 1259241); also: nearly all actives have a fitted effect of over 40% in size; also: potency is read from the fitted curve at half-maximal effect
Method in brief: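 Estradiol-stimulated (0.1 nM) VM7Luc4E2 cells exposed to compounds 22 hr; viability measured by fluorescence of cleaved CellTiter-Fluor substrate after 30 min.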

[8] = qHTS assay to identify small molecule antagonists of the androgen receptor (AR) signaling pathway using the MDA cell line in the presence of 0.5 nM R1881 - cell viability counter screen (AID 1259242); also: nearly all actives have a fitted effect of over 45% in size
Method in brief: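 MDA-kb2 cells (human breast carcinoma, stably carrying MMTV-luciferase reporter) were exposed to compounds with 0.5 nM R1881 (final) for 16 hr at 37C, 0% CO2; viability then read as live-cell protease fluorescence (CellTiter-Fluor, 30 min) in the same wells.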

[9] = qHTS assay to identify small molecule HDAC inhibitors (AID 1259364); also: top concentration of the series differs between compounds; nearly all actives have a fitted effect of over 45% in size
Method in brief: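 Wild-type HCT-116 cells were plated overnight, exposed to compounds for 2 h at 37 °C, then given HDAC-Glo class I/II luminogenic reagent for 30 min at room temperature before luminescence was read.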

[10] = qHTS assay to identify small molecule HDAC inhibitors - cell viability counter screen (AID 1259365)
Method in brief: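 After overnight seeding at 1,500 cells per well, wild-type HCT-116 cultures took up compounds in DMSO for 2hr at 37 C. Viable cell content came from luminescence with CellTiter-Glo.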

[11] = qHTS assay to identify small molecule agonists of the sonic hedgehog signaling (Shh) pathway - cell viability counter screen (AID 1259366); also: nearly all actives have a fitted effect of over 50% in size; also: potency is read from the fitted curve at half-maximal effect
Method in brief: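 Same-well cytotoxicity read. Gli1-Luc reporter 3T3 cells; compounds 24hr, 37C/5% CO2; CellTiter-Fluor fluorescence.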

[12] = qHTS assay to identify small molecule antagonists of the sonic hedgehog signaling (Shh) pathway - cell viability counter screen (AID 1259367); also: nearly all actives have a fitted effect of over 55% in size
Method in brief: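 NIH/3T3-derived Gli1-Luc reporter cells, 2,000/well, plated 4 hr before compound addition, then stimulated with conditioned medium for 24 hr at 37C. Viability measured in the same wells by CellTiter-Fluor fluorescence, reagent added at 23 hr for 1 hr.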

[13] = qHTS assay to identify small molecule antagonists of the sonic hedgehog signaling (Shh) pathway (AID 1259369; calls by dose curve; also: nearly all actives have a fitted effect of over 45% in size; also: potency is read from the fitted curve at half-maximal effect)
Method in brief: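 NIH/3T3-derived 3T3Gli1-Luc cells with stably integrated Gli1-Luc reporter were preincubated 4hr at 37 C, then given compounds in DMSO plus Shh conditioned medium and incubated 24hr. Firefly luciferase luminescence read after 30min reagent at room temperature.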

[14] = target: Estrogen receptor beta (Homo sapiens) (UniProt Q92731); test: qHTS assay to identify small molecule agonists of the estrogen receptor beta (ER-beta) signaling pathway (AID 1259377; active = well fitted activation curve with a large enough effect in the signal ratio in the repeat runs, not every such curve was filed as active; the % refers to the signal ratio)
Method in brief: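 Read-out: beta-lactamase FRET fluorescence. Cell line: ER-beta-UAS-bla HEK293T in 2% charcoal-stripped FBS. Exposure: 16 hr at 37C. Substrate step: 2 h at room temperature.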

[15] = target: Estrogen receptor beta (Homo sapiens) (UniProt Q92731); test: qHTS assay to identify small molecule antagonists of the estrogen receptor beta (ER-beta) signaling pathway (AID 1259378; active = well fitted inhibition curve with a large enough effect in the signal ratio in the repeat runs, not every such curve was filed as active; the % refers to the signal ratio)
Method in brief: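 ER-beta-UAS-bla HEK293T cells in 2% charcoal-stripped FBS medium treated with compound plus 1nM final 17-beta-estradiol for 16 hr at 37C. Beta-lactamase reporter read by FRET substrate fluorescence after 2 hours at room temperature.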

[16] = qHTS assay to identify small molecule agonists of the androgen receptor (AR) signaling pathway in the presence of an antagonist - cell viability counter screen (AID 1259379); also: nearly all actives have a fitted effect of over 25% in size; also: potency is read from the fitted curve at half-maximal effect
Method in brief: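 MDA-kb2 human breast carcinoma cells (stable MMTV-luciferase, AR/GR responsive) were seeded 3,000 cells/well, pre-incubated 5 hr at 37C without CO2, then given 3.0uM nilutamide and compounds at 15 concentrations for 16 hr. Viability was read by CellTiter-Fluor fluorescence.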

[17] = qHTS assay to identify small molecule agonists of the estrogen receptor beta (ER-beta) signaling pathway - cell viability counter screen (AID 1259380); also: nearly all actives have a fitted effect of over 30% in size; also: potency is read from the fitted curve at half-maximal effect
Method in brief: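 ER-beta-UAS-bla HEK293T cells in medium with 2% charcoal-stripped FBS were preincubated 6 hr at 37C, dosed with compound in DMSO for 16 hr, then after the bla read, CellTiter-Glo was added for 30 min at room temperature; luminescence recorded.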

[18] = qHTS assay to identify small molecule phospholipidosis (PLD) inducers (AID 1259344; active = well fitted curve in the direction sought with a large enough effect; an effect the other way counts as inactive or inconclusive)
Method in brief: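 HepG2 cells, 900/well, treated with compound plus LipidTOX Red for 24 h at 37 C; amiodarone positive and DMSO negative controls. Fixed with paraformaldehyde/Hoechst, then high-content imaging scored LipidTOX pit count and integrated intensity per well and per cell.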

[19] = qHTS assay to identify small molecule agonists of the sonic hedgehog signaling (Shh) pathway (AID 1259368; calls by dose curve; also: series mostly up to about 92 µM; nearly all actives have a fitted effect of over 15% in size)
Method in brief: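 NIH/3T3-derived 3T3Gli1-Luc cells carrying a stably integrated Gli1 response element–firefly luciferase reporter were plated, left 4 hr at 37 C, then given compounds in DMSO for 24 hr. Luminescence was read 30 min after adding luciferase reagent.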

[20] = target: Estrogen receptor (Homo sapiens) (UniProt P03372); test: qHTS assay to identify small molecule antagonists of the estrogen receptor alpha (ER-alpha) signaling pathway using the BG1 cell line in the presence of 0.1 nM 17-beta-estradiol (AID 1259244); also: nearly all actives have a fitted effect of over 50% in size
Method in brief: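 VM7Luc4E2 cells (endogenous full-length ER-alpha, stable 4xERE-luciferase) were grown 5 days in phenol red-free medium with charcoal-stripped FBS, then exposed 22 h at 37C to compounds plus 0.1 nM (final) 17beta-estradiol; ONE-Glo luminescence read-out.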

Chain of Estrogen receptor beta (Homo sapiens) (Q92731 whole entry, looked up): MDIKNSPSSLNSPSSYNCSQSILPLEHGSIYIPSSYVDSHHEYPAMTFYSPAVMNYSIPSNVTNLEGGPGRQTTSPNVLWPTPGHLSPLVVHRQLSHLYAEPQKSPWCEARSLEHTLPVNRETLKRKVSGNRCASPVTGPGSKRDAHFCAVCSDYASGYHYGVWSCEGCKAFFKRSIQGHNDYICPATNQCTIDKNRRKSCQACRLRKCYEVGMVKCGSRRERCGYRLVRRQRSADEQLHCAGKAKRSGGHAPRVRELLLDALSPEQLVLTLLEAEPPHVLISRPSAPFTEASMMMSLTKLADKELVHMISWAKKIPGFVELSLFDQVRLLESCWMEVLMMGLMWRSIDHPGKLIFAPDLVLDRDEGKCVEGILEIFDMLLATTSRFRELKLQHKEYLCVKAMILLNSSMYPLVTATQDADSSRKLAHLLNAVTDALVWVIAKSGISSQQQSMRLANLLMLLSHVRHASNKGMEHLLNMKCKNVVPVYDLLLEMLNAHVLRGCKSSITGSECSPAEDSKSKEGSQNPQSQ
Chain of Estrogen receptor (Homo sapiens) (P03372 whole entry, looked up): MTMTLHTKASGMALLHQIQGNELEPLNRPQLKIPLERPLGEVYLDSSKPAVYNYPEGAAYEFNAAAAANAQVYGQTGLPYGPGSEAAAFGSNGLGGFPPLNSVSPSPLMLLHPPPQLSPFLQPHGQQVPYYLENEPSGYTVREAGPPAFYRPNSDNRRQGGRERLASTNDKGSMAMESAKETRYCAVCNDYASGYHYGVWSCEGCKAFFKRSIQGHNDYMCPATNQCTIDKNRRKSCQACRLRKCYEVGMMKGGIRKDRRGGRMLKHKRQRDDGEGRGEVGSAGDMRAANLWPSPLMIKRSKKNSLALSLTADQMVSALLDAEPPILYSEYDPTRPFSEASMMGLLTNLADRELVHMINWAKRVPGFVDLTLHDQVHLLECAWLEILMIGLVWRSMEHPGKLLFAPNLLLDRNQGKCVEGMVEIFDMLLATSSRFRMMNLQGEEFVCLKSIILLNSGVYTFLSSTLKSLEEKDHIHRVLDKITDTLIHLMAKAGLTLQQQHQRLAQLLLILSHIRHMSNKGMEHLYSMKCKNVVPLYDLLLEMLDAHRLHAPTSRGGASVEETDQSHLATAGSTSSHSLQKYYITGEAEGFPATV

Row | Compound | outcome [1] | Potency [2] | Potency [3] | outcome [4] | Potency [5] | Potency [6] | Potency [7] | outcome [8] | Potency [9] | outcome [10] | Potency [11] | Potency [12] | Potency [13] | Potency [14] | Potency [15] | Potency [16] | Potency [17] | outcome [18] | outcome [19] | Potency [20]
1 | CCCCCC/C(C=O)=C\c1ccccc1 | inactive | inactive | inactive | inactive | inactive | inactive | inactive | inactive | inactive | inactive | inactive | inactive | inactive | inactive | inactive | inactive | inactive | – | – | –
2 | COc1ccc(Cl)cc1C(=O)NCCc1ccc(S(=O)(=O)NC(=O)NC2CCCCC2)cc1 | – | inactive | inactive | inactive | – | inactive | inactive | inactive | inactive | inactive | inactive | inactive | inactive | inactive | inactive | inactive | 48.6 µM (active) | inactive | – | –
3 | Nc1ccccc1[N+](=O)[O-] | – | inactive | inactive | inactive | inactive | inactive | inactive | inactive | inactive | inactive | inactive | inactive | inactive | inactive | inactive | inactive | inactive | – | inactive | –
4 | C[Si](O[Si](C)(C)C)O[Si](C)(C)C | – | inactive | inactive | inactive | – | inactive | inactive | inactive | inactive | inactive | inactive | inactive | inactive | inactive | inactive | inactive | inactive | – | inactive | –
5 | CCc1cccc(C)c1N | – | inactive | inactive | inactive | inactive | inactive | inactive | inactive | inactive | inactive | inactive | inactive | inactive | – | – | inactive | inactive | – | inactive | inactive
6 | Nc1cc([N+](=O)[O-])ccc1O | – | inactive | inactive | inactive | inactive | inactive | 48.6 µM (active) | – | inactive | inactive | 48.6 µM (active) | inactive | inactive | – | – | 48.6 µM (active) and 54.2 µM (active) | inactive | – | inactive | –
7 | Oc1cccc2ccccc12 | – | inactive | inactive | inactive | – | inactive | inactive | inactive | inactive | inactive | inactive | inactive | 6.28 µM (active) and 15.4 µM (active) | inactive | – | inactive | inactive | – | inactive | –
